# Experimental data as given in PubChem BioAssay (Tox21).
# Inconclusive results are not listed. Where a call stands in place of a potency, no number is given. Values without a mark were called inactive. Activity calls are given as the source filed them. Unless noted, the call rests on the fitted dose curve; in most records, active means well fitted cell-killing curve with a large enough effect in the repeat runs; inconclusive means weak or mixed curves, or effect the other way; inactive means flat fitted curve, though single readings scatter.
# Molecular target: Estrogen receptor beta (Homo sapiens) (UniProt Q92731)
# Assay: qHTS assay to identify small molecule antagonists of the estrogen receptor beta (ER-beta) signaling pathway (AID 1259378; active means well fitted inhibition curve with a large enough effect in the signal ratio in the repeat runs, not every such curve was filed as active; the % refers to the signal ratio)
# Conditions: ER-beta-UAS-bla HEK293T, beta-lactamase FRET ratio, 16 h; series mostly up to 92.4 µM
# Summary of the method: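 Antagonist mode: compounds added to beta-lactamase reporter HEK293T ER-beta-UAS cells stimulated with E2 (1nM final), 16 hr at 37C. LiveBLAzer B/G FRET substrate, 2 hours room temperature, fluorescence read-out.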
# Sequence of Estrogen receptor beta (Homo sapiens) (Q92731 whole entry, looked up): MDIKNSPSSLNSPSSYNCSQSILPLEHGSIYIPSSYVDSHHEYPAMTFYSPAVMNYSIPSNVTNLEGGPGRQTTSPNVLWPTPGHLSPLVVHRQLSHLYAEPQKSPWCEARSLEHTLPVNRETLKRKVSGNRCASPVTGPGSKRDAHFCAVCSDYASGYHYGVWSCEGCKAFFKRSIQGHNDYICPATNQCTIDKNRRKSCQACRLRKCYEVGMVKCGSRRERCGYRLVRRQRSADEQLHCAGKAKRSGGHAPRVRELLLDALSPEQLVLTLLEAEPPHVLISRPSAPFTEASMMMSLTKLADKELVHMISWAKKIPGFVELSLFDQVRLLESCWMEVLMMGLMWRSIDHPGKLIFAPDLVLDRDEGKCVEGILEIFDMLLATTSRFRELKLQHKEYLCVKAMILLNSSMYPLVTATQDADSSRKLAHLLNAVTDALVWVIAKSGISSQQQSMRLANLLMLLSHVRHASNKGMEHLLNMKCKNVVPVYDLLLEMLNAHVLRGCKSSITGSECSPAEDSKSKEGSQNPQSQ
Compound,outcome,"activity, negative = inhibition"
N#CC1(N)CCCCC1,inactive,–
CC(C)(C)c1ccc(C(=O)CCCCl)cc1,inactive,–
CN(C)CCCN(C)C,–,14.4% [at 8.39 µM]
CCCCC(CC)COC(=O)CC#N (stereo unspecified),inactive,–
COc1ccc(Cl)cc1C,inactive,–
Cc1cc(O)c(Cl)cc1C,inactive,–
CN(C)c1ccncc1,inactive,–
CC(C)(C)c1ccc(N)cc1,inactive,–
CCCCCCCC(=O)N(C)C,inactive,–
CCN1CCN(C(=O)N[C@@H](C(=O)N[C@@H]2C(=O)N3[C@@H]2SC(C)(C)[C@H]3C(=O)O)c2ccccc2)C(=O)C1=O,inactive,–
Cc1ccccc1OCC(=O)O,inactive,–
CC[N+](C)(CC)CC,inactive,–
CCCCS,inactive,–
CCC(C)c1nccnc1OC (stereo unspecified),inactive,–
CC1(C)S[C@@H]2[C@H](NC(=O)Cc3ccccc3)C(=O)N2[C@H]1C(=O)O (tested in a mixture with another compound),inactive,–
C=COCCCCO,inactive,–
CCOC(=O)CC(C(C)=O)C(C)=O,inactive,–
C=CCN(CC=C)CC=C,inactive,–
CC(C)(C)OC=O,inactive,–

Compound,outcome,"activity, negative = inhibition"
COc1ccccc1N1CCN(CC(O)COc2cc(OC)c(OC)c(OC)c2)CC1 (stereo unspecified),inactive,–
C/C=C(\C)C=O,inactive,–
CNC(C)=O,inactive,–
O=Cc1ccccc1S(=O)(=O)O,inactive,–
CCCCCCCCCCCCCCBr,inactive,–
C[C@@H]1NC(=O)[C@@H](N)CNC(=O)[C@H](C2CCNC(N)=N2)NC(=O)/C(=C/NC(N)=O)NC(=O)[C@H](CNC(=O)C[C@@H](N)CCCN)NC1=O (stereo partly specified),–,-0.409% [at 0.349 µM]
COc1cc2nc(N3CCN(C(=O)C4CCCO4)CC3)nc(N)c2cc1OC (stereo unspecified),inactive,–
O=S(=O)(O)CC(O)CCl (stereo unspecified),inactive,–
C=CC(=O)OCC[N+](C)(C)C,inactive,–
C=C(C)C(=O)OCCOC1CC2CC1C1C=CCC21 (stereo unspecified),inactive,–
C/C=C/C(=O)CCCC,inactive,–
CCCC(C)C(O)CC (stereo unspecified),inactive,–
CCCCCCCCCCCBr,inactive,–
CC1(C)CC(N)CC(C)(C)N1,inactive,–
COc1cc(C(=O)NC2CCCNC2)cc(OC)c1OC (stereo unspecified),inactive,–
Cc1cc(N)no1,inactive,–
CC(=O)SCC(CC(=O)c1ccc(C)cc1)C(=O)O (stereo unspecified),inactive,–
NCC1CCC(C(=O)Oc2ccc(CCC(=O)O)cc2)CC1 (stereo unspecified),inactive,–
C[n+]1ccccc1/C=N/O,inactive,–

# Tested on: not listed separately
# Assay: qHTS assay to identify small molecule agonists of the androgen receptor (AR) signaling pathway in the presence of an antagonist - cell viability counter screen (AID 1259379);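 further: MDA-kb2 human breast cancer cells carrying an MMTV luciferase reporter; nearly all actives have a fitted effect of over 25% in size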
# Conditions: MDA-kb2 viability, CellTiter-Fluor, 16 h; series mostly up to 92.4 µM
# Summary of the method: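 MDA-kb2 viability measured by CellTiter-Fluor fluorescence in the same wells as the luciferase signal; nilutamide 3.0uM final; 15-point compound titration; 16 hr at 37C.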
Compound,outcome,"activity change, negative = cytotoxicity"
N#CC1(N)CCCCC1,inactive,–
CC(C)(C)c1ccc(C(=O)CCCCl)cc1,inactive,–
CN(C)CCCN(C)C,–,4.3% [at 8.39 µM]
CCCCC(CC)COC(=O)CC#N (stereo unspecified),inactive,–
COc1ccc(Cl)cc1C,inactive,–
Cc1cc(O)c(Cl)cc1C,inactive,–
CN(C)c1ccncc1,inactive,–
CC(C)(C)c1ccc(N)cc1,inactive,–
CCCCCCCC(=O)N(C)C,inactive,–
CCN1CCN(C(=O)N[C@@H](C(=O)N[C@@H]2C(=O)N3[C@@H]2SC(C)(C)[C@H]3C(=O)O)c2ccccc2)C(=O)C1=O,inactive,–
Cc1ccccc1OCC(=O)O,inactive,–
CC[N+](C)(CC)CC,inactive,–
CCCCS,inactive,–
CCC(C)c1nccnc1OC (stereo unspecified),inactive,–
CC1(C)S[C@@H]2[C@H](NC(=O)Cc3ccccc3)C(=O)N2[C@H]1C(=O)O (tested in a mixture with another compound),inactive,–
C=COCCCCO,inactive,–
CCOC(=O)CC(C(C)=O)C(C)=O,inactive,–
C=CCN(CC=C)CC=C,inactive,–
CC(C)(C)OC=O,inactive,–

Compound,outcome,"activity change, negative = cytotoxicity"
COc1ccccc1N1CCN(CC(O)COc2cc(OC)c(OC)c(OC)c2)CC1 (stereo unspecified),inactive,–
C/C=C(\C)C=O,inactive,–
CNC(C)=O,inactive,–
O=Cc1ccccc1S(=O)(=O)O,inactive,–
CCCCCCCCCCCCCCBr,inactive,–
C[C@@H]1NC(=O)[C@@H](N)CNC(=O)[C@H](C2CCNC(N)=N2)NC(=O)/C(=C/NC(N)=O)NC(=O)[C@H](CNC(=O)C[C@@H](N)CCCN)NC1=O (stereo partly specified),–,5.61% [at 0.35 µM]
COc1cc2nc(N3CCN(C(=O)C4CCCO4)CC3)nc(N)c2cc1OC (stereo unspecified),inactive,–
O=S(=O)(O)CC(O)CCl (stereo unspecified),inactive,–
C=CC(=O)OCC[N+](C)(C)C,inactive,–
C=C(C)C(=O)OCCOC1CC2CC1C1C=CCC21 (stereo unspecified),inactive,–
C/C=C/C(=O)CCCC,inactive,–
CCCC(C)C(O)CC (stereo unspecified),inactive,–
CCCCCCCCCCCBr,inactive,–
CC1(C)CC(N)CC(C)(C)N1,inactive,–
COc1cc(C(=O)NC2CCCNC2)cc(OC)c1OC (stereo unspecified),inactive,–
Cc1cc(N)no1,inactive,–
CC(=O)SCC(CC(=O)c1ccc(C)cc1)C(=O)O (stereo unspecified),inactive,–
NCC1CCC(C(=O)Oc2ccc(CCC(=O)O)cc2)CC1 (stereo unspecified),inactive,–
C[n+]1ccccc1/C=N/O,inactive,–

# Tested on: not listed separately
# Assay: qHTS assay to identify small molecule agonists of the estrogen receptor beta (ER-beta) signaling pathway - cell viability counter screen (AID 1259380); further: nearly all actives have a fitted effect of over 30% in size
# Conditions: ER-beta-bla HEK293T viability, CellTiter-Glo luminescence, 16 h; series mostly up to 92.4 µM
# Summary of the method: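 Measured: luminescence from CellTiter-Glo after 30 min at room temperature, added to wells already read for the LiveBLAzer FRET reporter (2 hr substrate); ER-beta-UAS-bla HEK293T cells had 16 hr compound treatment at 37C, 5% CO2.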
Compound,Potency,"activity change, negative = cytotoxicity"
N#CC1(N)CCCCC1,inactive,–
CC(C)(C)c1ccc(C(=O)CCCCl)cc1,inactive,–
CN(C)CCCN(C)C,–,5.46% [at 8.39 µM]
CCCCC(CC)COC(=O)CC#N (stereo unspecified),inactive,–
COc1ccc(Cl)cc1C,inactive,–
Cc1cc(O)c(Cl)cc1C,inactive,–
CN(C)c1ccncc1,inactive,–
CC(C)(C)c1ccc(N)cc1,inactive,–
CCCCCCCC(=O)N(C)C,inactive,–
Cc1ccccc1OCC(=O)O,inactive,–
CC[N+](C)(CC)CC,inactive,–
CCCCS,inactive,–
CCC(C)c1nccnc1OC (stereo unspecified),inactive,–
CC1(C)S[C@@H]2[C@H](NC(=O)Cc3ccccc3)C(=O)N2[C@H]1C(=O)O (tested in a mixture with another compound),inactive,–
C=COCCCCO,inactive,–
CCOC(=O)CC(C(C)=O)C(C)=O,inactive,–
C=CCN(CC=C)CC=C,inactive,–
CC(C)(C)OC=O,inactive,–

Compound,Potency,"activity change, negative = cytotoxicity"
COc1ccccc1N1CCN(CC(O)COc2cc(OC)c(OC)c(OC)c2)CC1 (stereo unspecified),inactive,–
C/C=C(\C)C=O,inactive,–
CNC(C)=O,inactive,–
O=Cc1ccccc1S(=O)(=O)O,inactive,–
CCCCCCCCCCCCCCBr,inactive,–
C[C@@H]1NC(=O)[C@@H](N)CNC(=O)[C@H](C2CCNC(N)=N2)NC(=O)/C(=C/NC(N)=O)NC(=O)[C@H](CNC(=O)C[C@@H](N)CCCN)NC1=O (stereo partly specified),–,11.9% [at 0.349 µM]
COc1cc2nc(N3CCN(C(=O)C4CCCO4)CC3)nc(N)c2cc1OC (stereo unspecified),inactive,–
O=S(=O)(O)CC(O)CCl (stereo unspecified),inactive,–
C=CC(=O)OCC[N+](C)(C)C,inactive,–
C/C=C/C(=O)CCCC,inactive,–
CCCC(C)C(O)CC (stereo unspecified),inactive,–
CCCCCCCCCCCBr,inactive,–
CC1(C)CC(N)CC(C)(C)N1,inactive,–
COc1cc(C(=O)NC2CCCNC2)cc(OC)c1OC (stereo unspecified),inactive,–
Cc1cc(N)no1,inactive,–
NCC1CCC(C(=O)Oc2ccc(CCC(=O)O)cc2)CC1 (stereo unspecified),inactive,–
C[n+]1ccccc1/C=N/O,inactive,–
